This note sets out measurements from PubChem BioAssay (EPA / NIEHS).

Results filed as inconclusive are left out. Activity calls are given as the source filed them. How the source made its calls, unless noted: active means hit-call score of the fitted dose curve at least 0.9, where 1 is the maximum; inconclusive means response in the unintended direction; inactive means score below 0.9.

Experiment [1] is described as follows: TOX21_p53_BLA_p2_viability: Viability Assessment in the Tox21 HCT-116 p53 Agonism Beta-lactamase Assay, Phase 2 (AID 2283591).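 Further: compound exposure lasted 16 h at 37 °C; actives lower the ATP signal meaning cytotoxicity.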 Summed up: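 HCT-116 p53-bla cells (4000/well) rested 5 h at 37C, then received compounds in DMSO (217-fold dilution) for 16 h at 37C, 5% CO2. After the CCF4 read, CellTiter-Glo was added; ATP luminescence was read after 30 min at room temperature.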

In experiment [2] the target is Cellular tumor antigen p53 (Homo sapiens) (UniProt P04637). The experiment in a line: TOX21_p53_BLA_p2_ratio: Tox21 HCT-116 p53 Agonism Beta-lactamase Assay, Ratio, Phase 2 (AID 2283592). Summed up: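 HCT116 p53-bla; 4000 cells/well; 5 h pre-incubation; cpd in DMSO, 217-fold dilution; 16 h 37C/5% CO2; CCF4-AM 2 h RT; Ex 405, Em 460/530 ratio; DMSO = baseline; positive fitting direction.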

Experiment [3] is described as follows: TOX21_p53_BLA_p3_viability: Viability Assessment in the Tox21 HCT-116 p53 Agonism Beta-lactamase Assay, Phase 3 (AID 2283593).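 Further: cells exposed to compound for 16 h before reading.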 Summed up: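 HCT-116 cells (4000/well) rested 5 h at 37C, then got DMSO compounds by pin tool (217-fold dilution) for 16 h at 37C, 5% CO2. After the bla read, CellTiter-Glo was added and luminescence read at 30 min, room temperature.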

Experiment [4] has as its target Cellular tumor antigen p53 (Homo sapiens) (UniProt P04637). Put plainly: TOX21_p53_BLA_p3_ratio: Tox21 HCT-116 p53 Agonism Beta-lactamase Assay, Ratio, Phase 3 (AID 2283596). Summed up: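 HCT116 p53-bla cells (4000/well) given compound in DMSO (217-fold dilution) after 5 h, incubated 16 h at 37C. CCF4-AM substrate 2 h at room temperature; 460/530 nm emission ratio, gain fitted against DMSO.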

A short description of experiment [5]: TOX21_p53_BLA_p4_viability: Viability Assessment in the Tox21 HCT-116 p53 Agonism Beta-lactamase Assay, Phase 4 (AID 2283597).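 Further: hits lower the luminescence signal meaning cytotoxicity.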 Summed up:
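Cells plated, 5 h pre-incubation; DMSO compounds pinned (217-fold dilution); 16 h, 37C/5% CO2; CCF4-AM 2 h RT; CellTiter-Glo 30 min RT; luminescence read.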

For experiment [6], the target named is Cellular tumor antigen p53 (Homo sapiens) (UniProt P04637). Put plainly: TOX21_p53_BLA_p5_ratio: Tox21 HCT-116 p53 Agonism Beta-lactamase Assay, Ratio, Phase 5 (AID 2283599). Summed up: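 HCT-116 cells carrying a p53-inducible beta-lactamase reporter were seeded at 4000 cells/well and dosed after 5 h with compound in DMSO (217-fold dilution). After 16 h at 37C, CCF4-AM substrate was added for 2 h, and the 460/530 nm emission ratio was scored as gain-of-signal versus DMSO.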

Experiment [7] is described as follows: TOX21_p53_BLA_p5_viability: Viability Assessment in the Tox21 HCT-116 p53 Agonism Beta-lactamase Assay, Phase 5 (AID 2283600). Summed up:
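4000 cells/well; 5 h pre-incubation; DMSO compounds pin-transferred, 217-fold dilution; 16 h, 37C/5% CO2; CCF4-AM 2 h RT; CellTiter-Glo 30 min RT; luminescence.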

The target in experiment [8] is Cellular tumor antigen p53 (Homo sapiens) (UniProt P04637). The experiment in a line: TOX21_p53_BLA_p4_ratio: Tox21 HCT-116 p53 Agonism Beta-lactamase Assay, Ratio, Phase 4 (AID 2283601). A digest of the protocol:
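HCT116 cells carrying an inducible beta-lactamase reporter were plated at 4000 cells/well, rested 5 h, then exposed to compounds in DMSO (217-fold dilution) for 16 h at 37C. CCF4-AM substrate was loaded 2 h at room temperature; 460/530 nm emission ratio scored gain-of-signal versus DMSO.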

A short description of experiment [9]: CCTE_Harrill_HTTr_Viability_MCF7: CCTE's 6-hour Cell Viability Assessment for the High-Throughput Transcriptomics (HTTr) Platform, in MCF-7 cells cultured in DMEM + 10% fetal bovine serum, Harrill Lab (AID 2284010; active means hit-call score of the fitted dose curve at least 0.9, where 1 is the maximum; inactive means score below 0.9). Summed up: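 Cells were dosed with chemicals in an eight-point dilution series, imaged 6 hours later for propidium iodide uptake, and the endpoint was analyzed by bidirectional fitting against DMSO as negative control.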

A short description of experiment [10]: CCTE_Harrill_HTTr_Apoptosis_MCF7: CCTE's 6-hour Apoptosis Assessment for the High-Throughput Transcriptomics (HTTr) Platform, in MCF-7 cells cultured in DMEM + 10% fetal bovine serum, Harrill Lab (AID 2284011; active means hit-call score of the fitted dose curve at least 0.9, where 1 is the maximum; inactive means score below 0.9). A digest of the protocol:
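MCF-7 (DMEM + 10% FBS), 384-well; 8-pt dilution series, 6 h chemical exposure; caspase-3/7 activation via CellEvent Caspase 3/7 Green, HCI; bidirectional fit vs DMSO.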

Experiment [11] deals with PGR (gene 5241) (UniProt P06401). Put plainly: TOX21_PR_BLA_Followup_Agonist_ratio: Tox21 HEK293 Progesterone Receptor (PR) Agonism Beta-lactamase Follow-Up Assay, Ratio (AID 2283933). Summed up: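 HEK293T PR-UAS-bla, 2% CS-FBS; 6 hr preincubation, cpd/DMSO pinned, 16 hr 37C/5% CO2; LiveBLAzer B/G 2 hr RT; FRET ch2/ch1 ratio, agonist direction vs DMSO. Viability by CellTiter-Glo in same wells.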

For experiment [12] the target is unchanged. The experiment in a line: TOX21_PR_BLA_Followup_Antagonist_ratio: Tox21 HEK293 Progesterone Receptor (PR) Antagonism Beta-lactamase Follow-Up Assay, Ratio (AID 2283934). A digest of the protocol: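 HEK293T PR-UAS-bla, 2% CS-FBS; 6 hr plating, then cpd + R5020 (1 nM final), 16 hr 37C/5% CO2. B/G FRET substrate 2 h RT. Ratio ch2/ch1 vs DMSO; CellTiter-Glo viability multiplexed, autofluorescence checked.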

Experiment [13] in a line: TOX21_PR_BLA_Followup_Agonist_viability: Viability Assessment in the Tox21 HEK293 Progesterone Receptor (PR) Agonism Beta-lactamase Follow-Up Assay (AID 2283935).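 Further: signal loss means lower viability so actives are cytotoxic.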 A digest of the protocol: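 HEK293T PR-UAS-bla, 3,000 cells/well, 2% CS-FBS; 6 hr pre-incubation; cpd in DMSO, 16 hr 37C; LiveBLAzer 2 hr RT, then CellTiter-Glo 30 min RT, luminescence. Decrease = lost viability.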

The nature of experiment [14]: TOX21_PR_BLA_Followup_Antagonist_viability: Viability Assessment in the Tox21 HEK293 Progesterone Receptor (PR) Antagonism Beta-lactamase Follow-Up Assay (AID 2283936).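 Further: hits lower the luminescence signal meaning cytotoxicity.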 Summed up: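 PR-UAS-bla HEK293T cells (3,000/well, 2% charcoal-stripped FBS) given compound plus R5020 agonist, 16 h at 37C. CellTiter-Glo added after bla read, 30 min at room temperature; luminescence loss indicates cytotoxicity.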

Experiment [15] deals with PGR (gene 5241) (UniProt P06401). The experiment in a line: TOX21_PR_LUC_Followup_Agonist: Tox21 HEK293 Progesterone Receptor (PR) Agonism Luciferase Follow-Up Assay (AID 2283937; active means hit-call score of the fitted dose curve at least 0.9, where 1 is the maximum; inactive means score below 0.9). Summed up:
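Cells: HEK293-PR-A-luc, 3,000/well, 10% charcoal-stripped FBS assay medium. Compound added after 5 h; 16 h, 37C, 0% CO2. ONE-Glo luciferase, luminescence. Positive fit vs DMSO.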

Experiment [16] in a line: TOX21_PR_LUC_Followup_Agonist_viability: Viability Assessment in the Tox21 HEK293 Progesterone Receptor (PR) Agonism Luciferase Follow-Up Assay (AID 2283941).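 Further: loss of signal means cytotoxicity so actives lower viability.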 Summed up:
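Cells were kept 5 days in charcoal-stripped serum medium before plating HEK293-PR-A-luc at 3,000 cells/well. After 5 h they received DMSO-dissolved compound and incubated 16 h at 37C. Viability was taken from CellTiter-Glo ATP luminescence.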

Sequence of Cellular tumor antigen p53 (Homo sapiens) (P04637 whole entry, looked up): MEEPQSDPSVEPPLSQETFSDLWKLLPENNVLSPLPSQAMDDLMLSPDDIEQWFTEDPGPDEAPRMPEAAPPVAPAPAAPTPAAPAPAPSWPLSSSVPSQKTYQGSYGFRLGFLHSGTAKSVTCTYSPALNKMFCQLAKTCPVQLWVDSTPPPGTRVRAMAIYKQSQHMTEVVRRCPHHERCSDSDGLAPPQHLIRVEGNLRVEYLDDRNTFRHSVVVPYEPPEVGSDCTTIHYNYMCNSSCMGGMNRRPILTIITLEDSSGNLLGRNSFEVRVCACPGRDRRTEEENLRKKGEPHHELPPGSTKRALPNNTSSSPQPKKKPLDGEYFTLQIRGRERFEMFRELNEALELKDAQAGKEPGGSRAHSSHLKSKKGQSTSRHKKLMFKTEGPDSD
Sequence of PGR (gene 5241) (P06401 whole entry, looked up): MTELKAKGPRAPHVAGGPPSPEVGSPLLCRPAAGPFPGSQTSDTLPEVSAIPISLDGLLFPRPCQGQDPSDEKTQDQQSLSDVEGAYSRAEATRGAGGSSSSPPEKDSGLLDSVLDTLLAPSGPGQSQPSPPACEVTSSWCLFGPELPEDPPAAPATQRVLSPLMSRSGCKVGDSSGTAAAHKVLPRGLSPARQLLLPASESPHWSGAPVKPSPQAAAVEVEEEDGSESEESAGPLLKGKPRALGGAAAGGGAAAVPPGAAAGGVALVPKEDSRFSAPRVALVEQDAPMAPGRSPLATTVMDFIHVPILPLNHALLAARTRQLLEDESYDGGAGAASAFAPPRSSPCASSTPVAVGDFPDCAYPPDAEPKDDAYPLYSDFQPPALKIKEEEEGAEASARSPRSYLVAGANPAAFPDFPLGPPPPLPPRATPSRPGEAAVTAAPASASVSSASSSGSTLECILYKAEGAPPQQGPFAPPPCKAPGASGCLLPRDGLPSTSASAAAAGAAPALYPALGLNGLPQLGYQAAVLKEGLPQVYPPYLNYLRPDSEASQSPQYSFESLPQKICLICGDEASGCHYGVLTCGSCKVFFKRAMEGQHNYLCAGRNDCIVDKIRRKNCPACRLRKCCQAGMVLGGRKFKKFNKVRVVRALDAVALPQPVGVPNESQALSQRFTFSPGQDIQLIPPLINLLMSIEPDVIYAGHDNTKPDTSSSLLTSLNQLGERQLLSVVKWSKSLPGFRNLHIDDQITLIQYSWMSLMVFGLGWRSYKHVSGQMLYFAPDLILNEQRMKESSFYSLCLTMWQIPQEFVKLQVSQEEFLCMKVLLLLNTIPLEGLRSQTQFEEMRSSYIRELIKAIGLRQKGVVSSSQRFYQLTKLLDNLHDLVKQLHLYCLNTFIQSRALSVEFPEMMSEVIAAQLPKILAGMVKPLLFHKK

In the case of `Oc1ccc(C2(c3ccc(O)cc3)CCCCC2)cc1`, the AC50 was 72.1 µM (active) in experiment [1]; 83.2 µM (active) in experiment [2]; 44.1 µM (active) in [3]; 83.7 µM (active) in experiment [4]; 46.3 µM (active) in experiment [5]; 82.3 µM (active) in [6]. The AC50 in experiment [7] was 74 µM (active); in experiment [8] it was 82.9 µM (active). Moreover, the outcome in [9] and in experiment [10] was inactive.

As for `COc1ccc2c(c1OC)CN1CCc3cc4c(cc3C1C2)OCO4` (stereo unspecified), the compound was classed as inactive in experiment [1], in [2], in experiment [3], in [4], in [5] and in [7]. The outcome in experiment [11], in [13], in experiment [14], in [15] and in experiment [16] was inactive. Also, in experiment [12], the concentration at half-maximal activity (AC50) is 5.55 µM (active).

Take `O=C/C=C/c1ccco1`: the call in experiment [1], in experiment [2], in [3], in experiment [4], in experiment [5] and in experiment [7] was inactive. For the same compound, the outcome in [8] was inactive.

For `COc1ccc(CN2CCNCC2)c(OC)c1OC`, the result in [1], in experiment [2], in experiment [3], in [4], in [5] and in experiment [7] was inactive. In addition, the outcome in [8] was inactive.
